For 32 molecules, Potency results are on record in PubChem BioAssay (NCATS).

Inconclusive results are not listed. Entries that show only a call come without a potency. Activity calls are given as the source filed them. Calls come from the whole dose curve; as a rule, active = well fitted cell-killing curve with a large enough effect; inconclusive = small, poorly fitted or top-dose-only effect, or effect the other way; inactive = flat fitted curve, though single readings scatter.
Potency is the fitted concentration of half-maximal effect.

The subject of the first assay is JEG-3. Put plainly: Primary qHTS to identify gynecologic anti-cancer compounds using libraries of approved drugs and bioactive compounds (AID 1345084). Note: nearly all actives have a fitted effect of over 55% in size. The conditions noted are these: Gynecologic cancer cell panel viability, ATPlite luminescence, 48 h; series mostly up to 57.5 µM. Summed up: (§1)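 48 h compound exposure at 37 C, 5% CO2; five-point qHTS. ATPlite luminescence readout of cell ATP.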
For the molecule `CCN[C@H]1C[C@H](C)S(=O)(=O)c2sc(S(N)(=O)=O)cc21`, the Potency result was “inactive”.
For the molecule `Cc1c(-c2ccc(O)cc2)n(Cc2ccc(OCCN3CCCCCC3)cc2)c2ccc(O)cc12`, the Potency entry was “inactive”.
On the same count and under the same terms, as for `CNC(=O)c1cc(Oc2ccc(NC(=O)Nc3ccc(Cl)c(C(F)(F)F)c3)cc2)ccn1`, the entry is “inactive”; as for `CCn1cc(C(=O)O)c(=O)c2cc(F)c(N3CCNCC3)cc21`, “inactive”.
As for `C[C@@H](NCCCc1cccc(C(F)(F)F)c1)c1cccc2ccccc12`, the Potency result is “inactive”.
Same read-out and setting: for `NC(=O)c1cccnc1` the value was “inactive”; for `O=C(N[C@H](CO)[C@H](O)c1ccc([N+](=O)[O-])cc1)C(Cl)Cl`, “inactive”.
On to `COc1cc2ncnc(Nc3cccc(Cl)c3)c2cc1OC`, for which the Potency result was “inactive”.
`CC(C)C[C@H](NC(=O)[C@H](CCc1ccccc1)NC(=O)CN1CCOCC1)C(=O)N[C@@H](Cc1ccccc1)C(=O)N[C@@H](CC(C)C)C(=O)[C@@]1(C)CO1`: the Potency result is “inactive”.
Consider `Clc1ccccc1CN1CCc2sccc2C1`, for which the Potency entry was “inactive”.
As to `O[C@@H](CNC[C@H](O)[C@H]1CCc2cc(F)ccc2O1)[C@@H]1CCc2cc(F)ccc2O1`, the Potency entry was “inactive”.
`CCC(=O)O[C@]1(C(=O)SCF)[C@H](C)C[C@H]2[C@@H]3C[C@H](F)C4=CC(=O)C=C[C@]4(C)[C@@]3(F)[C@@H](O)C[C@@]21C`: the Potency entry is “inactive”.
Still for that read-out and setting: as for `N=C(N)c1ccc(OCCCCCOc2ccc(C(=N)N)cc2)cc1`, the entry is “inactive”.
Same read-out and setting: as for `Cc1cc(NS(=O)(=O)c2ccc(N)cc2)no1`, the entry is “inactive”; as for `NC(N)=NC(N)=NCCc1ccccc1`, “inactive”.
Consider `Cc1noc(NS(=O)(=O)c2ccc(N)cc2)c1C`, for which the Potency entry is “inactive”.
Same read-out and setting: as for `Nc1nc(=S)c2[nH]cnc2[nH]1`, the figure is 3.16 µM (active); as for `Nc1nc(F)nc2c1ncn2[C@@H]1O[C@H](CO)[C@@H](O)[C@@H]1O`, “inactive”.
Still for that read-out and setting: for `CCc1c2c(nc3ccc(OC(=O)N4CCC(N5CCCCC5)CC4)cc13)-c1cc3c(c(=O)n1C2)COC(=O)[C@]3(O)CC` the value was “inactive”.
`CNCC[C@H](Oc1cccc2ccccc12)c1cccs1`: the Potency result is “inactive”.
Same read-out and setting: as for `CCOC(=O)[C@H](CCc1ccccc1)N[C@H]1CCc2ccccc2N(CC(=O)O)C1=O`, the entry is “inactive”.
Turning to `CCCCc1oc2ccc(NS(C)(=O)=O)cc2c1C(=O)c1ccc(OCCCN(CCCC)CCCC)cc1`, the Potency entry was “inactive”.

In another assay the test system is OV90. Described as above. The conditions noted are these: Gynecologic cancer cell panel viability, ATPlite luminescence, 48 h; series mostly up to 57.5 µM. Summed up:
as §1
A general note: In ATP-based viability assays light output follows the ATP content of the culture.
For the molecule `CCN[C@H]1C[C@H](C)S(=O)(=O)c2sc(S(N)(=O)=O)cc21`, the Potency entry was “inactive”.
On the same count and under the same terms, as for `CNC(=O)c1cc(Oc2ccc(NC(=O)Nc3ccc(Cl)c(C(F)(F)F)c3)cc2)ccn1`, the entry is “inactive”; as for `CCCCOc1ccc(CC(=O)NO)cc1`, “inactive”; as for `COC(=O)Nc1nc2ccc(Sc3ccccc3)cc2[nH]1`, 10 µM (active).
Same read-out and setting: for `CCn1cc(C(=O)O)c(=O)c2cc(F)c(N3CCNCC3)cc21` the value was “inactive”; for `COc1cc([C@@H]2c3cc4c(cc3[C@H](O)[C@H]3COC(=O)[C@H]23)OCO4)cc(OC)c1OC`, 0.355 µM (active); for `NC(=O)c1cccnc1`, “inactive”.
Take `COc1cc2ncnc(Nc3cccc(Cl)c3)c2cc1OC`: the Potency result is “inactive”.
On to `CC(C)C[C@H](NC(=O)[C@H](CCc1ccccc1)NC(=O)CN1CCOCC1)C(=O)N[C@@H](Cc1ccccc1)C(=O)N[C@@H](CC(C)C)C(=O)[C@@]1(C)CO1`, for which the Potency is 0.251 µM (active).
Same read-out and setting: as for `Clc1ccccc1CN1CCc2sccc2C1`, the entry is “inactive”; as for `CCC(=O)O[C@]1(C(=O)SCF)[C@H](C)C[C@H]2[C@@H]3C[C@H](F)C4=CC(=O)C=C[C@]4(C)[C@@]3(F)[C@@H](O)C[C@@]21C`, “inactive”; as for `Cc1cc(NS(=O)(=O)c2ccc(N)cc2)no1`, “inactive”.
On to `Cc1noc(NS(=O)(=O)c2ccc(N)cc2)c1C`, for which the Potency entry is “inactive”.
For the molecule `Nc1nc(=S)c2[nH]cnc2[nH]1`, the Potency was 8.91 µM (active).
Regarding `Nc1nc(F)nc2c1ncn2[C@@H]1O[C@H](CO)[C@@H](O)[C@@H]1O`, the Potency result is “inactive”.
Take `CCc1c2c(nc3ccc(OC(=O)N4CCC(N5CCCCC5)CC4)cc13)-c1cc3c(c(=O)n1C2)COC(=O)[C@]3(O)CC`: the Potency result was “inactive”.
The same measure, in the same setting: for `CCc1cc(C(N)=S)ccn1` the value was “inactive”; for `COc1ccc2cc3[n+](cc2c1OC)CCc1cc2c(cc1-3)OCO2`, 5.62 µM (active); for `CNCC[C@H](Oc1cccc2ccccc12)c1cccs1`, 28.2 µM (active).
Consider `CCOC(=O)[C@H](CCc1ccccc1)N[C@H]1CCc2ccccc2N(CC(=O)O)C1=O`, for which the Potency entry is “inactive”.
The same measure, in the same setting: for `COC(=O)Nc1nc2ccc(C(=O)c3ccccc3)cc2[nH]1` the value was 8.91 µM (active).

For the next assay, the system named is PA-1. The description is as above. Particulars: Gynecologic cancer cell panel viability, ATPlite luminescence, 48 h; series mostly up to 57.5 µM. Summed up:
as §1
On to `CCN[C@H]1C[C@H](C)S(=O)(=O)c2sc(S(N)(=O)=O)cc21`, for which the Potency result is “inactive”.
Same read-out and setting: as for `CNC(=O)c1cc(Oc2ccc(NC(=O)Nc3ccc(Cl)c(C(F)(F)F)c3)cc2)ccn1`, the entry is “inactive”; as for `COC(=O)Nc1nc2ccc(Sc3ccccc3)cc2[nH]1`, 1.41 µM (active); as for `CCn1cc(C(=O)O)c(=O)c2cc(F)c(N3CCNCC3)cc21`, “inactive”.
Still for that read-out and setting: as for `COc1cc(NCc2ccc3nc(N)nc(N)c3c2C)cc(OC)c1OC`, the figure is 0.178 µM (active).
Consider `NC(=O)c1cccnc1`, for which the Potency result was “inactive”.
As to `O=C(N[C@H](CO)[C@H](O)c1ccc([N+](=O)[O-])cc1)C(Cl)Cl`, the Potency result was “inactive”.
The same measure, in the same setting: as for `COc1cc2ncnc(Nc3cccc(Cl)c3)c2cc1OC`, the entry is “inactive”; as for `Oc1c(Cl)cc(Cl)c2cccnc12`, 12.6 µM (active); as for `CC(C)C[C@H](NC(=O)[C@H](CCc1ccccc1)NC(=O)CN1CCOCC1)C(=O)N[C@@H](Cc1ccccc1)C(=O)N[C@@H](CC(C)C)C(=O)[C@@]1(C)CO1`, 0.0891 µM (active).
Still for that read-out and setting: as for `O=C(O)c1ccc(-n2nc(-c3ccccc3O)nc2-c2ccccc2O)cc1`, the figure is 8.91 µM (active).
With `CCC(=O)O[C@]1(C(=O)SCF)[C@H](C)C[C@H]2[C@@H]3C[C@H](F)C4=CC(=O)C=C[C@]4(C)[C@@]3(F)[C@@H](O)C[C@@]21C`, the Potency entry is “inactive”.
For `N=C(N)c1ccc(OCCCCCOc2ccc(C(=N)N)cc2)cc1`, the Potency was 5.01 µM (active).
On the same count and under the same terms, as for `Cc1cc(NS(=O)(=O)c2ccc(N)cc2)no1`, the entry is “inactive”; as for `COC(=O)Nc1nc2ccc(S(=O)c3ccccc3)cc2[nH]1` (stereo unspecified), 1.58 µM (active); as for `Cc1noc(NS(=O)(=O)c2ccc(N)cc2)c1C`, “inactive”.
Still for that read-out and setting: for `Nc1nc(=S)c2[nH]cnc2[nH]1` the value was 3.55 µM (active).
For the molecule `Nc1nc(F)nc2c1ncn2[C@@H]1O[C@H](CO)[C@@H](O)[C@@H]1O`, the Potency entry was “inactive”.
Still for that read-out and setting: for `CCc1c2c(nc3ccc(OC(=O)N4CCC(N5CCCCC5)CC4)cc13)-c1cc3c(c(=O)n1C2)COC(=O)[C@]3(O)CC` the value was 12.6 µM (active); for `CCc1cc(C(N)=S)ccn1`, “inactive”; for `CNCC[C@H](Oc1cccc2ccccc12)c1cccs1`, “inactive”.
With `CCOC(=O)[C@H](CCc1ccccc1)N[C@H]1CCc2ccccc2N(CC(=O)O)C1=O`, the Potency result was “inactive”.
For the molecule `COC(=O)Nc1nc2ccc(C(=O)c3ccccc3)cc2[nH]1`, the Potency was 1.41 µM (active).
